Compounds with a hit are over-represented: about 10% of the library has one in this group of screens.
Lamin A splicing = qHTS Assay for Modulators of Lamin A Splicing. HeLa LMNA splicing GFP/RFP minigene ratio, 48 h. Potency, µM (highest dose often 46.1 µM), for the others: top-dose ratio change, negative = inhibition, hits mostly inhibitors. 200,000 compounds, 0.01% hits. AID 1487, 2009; active = well fitted inhibition curve with a large enough effect in the signal ratio, with a control signal flat, not every such curve was filed as active; inconclusive = small, poorly fitted or top-dose-only effect, or effect the other way, or a change in a side signal; the % refers to the signal ratio; note: potency is the fitted concentration of half-maximal effect
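S3 HeLa cells stably expressing lamin A-EGFP splicing minigene plus DsRed2, 600 cells/well, 48 h compound exposure at 37C. Laser-scanning cytometry; analysed as GFP (500-530 nm)/RFP (575-640 nm) total intensity ratio; 0.5% DMSO vehicle.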
ALDH1A1 block = qHTS Assay for Inhibitors of Aldehyde Dehydrogenase 1 (ALDH1A1); Aldehyde dehydrogenase 1A1 (Homo sapiens), P00352; Purified ALDH1A1, NADH fluorescence, propionaldehyde substrate; Potency, µM (series often up to 75.3 µM), for the others: top-dose activity, negative = inhibition, actives largely listed as inhibitors; 220,000 compounds, 7.3% hits; AID 1030, 2008;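 note: potency is the fitted concentration of half-maximal effect; plate controls were no enzyme wells and a reference inhibitor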
Target sequence (P00352 whole entry, looked up): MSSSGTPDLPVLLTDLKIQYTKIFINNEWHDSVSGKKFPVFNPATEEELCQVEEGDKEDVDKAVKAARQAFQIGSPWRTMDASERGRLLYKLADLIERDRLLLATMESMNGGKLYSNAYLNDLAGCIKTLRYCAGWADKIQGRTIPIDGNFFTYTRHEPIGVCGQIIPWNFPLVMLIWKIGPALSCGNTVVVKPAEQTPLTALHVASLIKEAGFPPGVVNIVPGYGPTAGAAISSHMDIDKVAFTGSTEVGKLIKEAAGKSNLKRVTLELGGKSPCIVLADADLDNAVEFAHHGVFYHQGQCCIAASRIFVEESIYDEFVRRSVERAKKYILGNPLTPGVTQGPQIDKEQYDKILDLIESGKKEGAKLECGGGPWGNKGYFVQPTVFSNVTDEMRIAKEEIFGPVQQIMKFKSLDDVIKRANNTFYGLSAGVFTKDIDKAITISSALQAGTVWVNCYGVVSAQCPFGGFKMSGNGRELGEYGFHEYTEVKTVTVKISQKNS
ALOX12 inhib = qHTS Assay for Inhibitors of 12-hLO (12-human lipoxygenase); purified 12-hLO, xylenol orange hydroperoxide absorbance; 150,000 compounds, 0.12% hits; Polyunsaturated fatty acid lipoxygenase ALOX12 (Homo sapiens), P18054; AID 1452, 2008; Potency, µM (highest dose often 57.1 µM), inactives show top-dose activity change, negative = inhibition, actives largely listed as inhibitors; active = well fitted inhibition curve with a large enough effect; inconclusive = small, poorly fitted or top-dose-only effect; note: potency is the fitted concentration of half-maximal effect; nearly all actives have a fitted effect of over 55% in size
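Lipoxygenase turnover measured by absorbance at 573 and 405 nm after Fe-XO development. Human 12hLO 150 nM, arachidonate 40 uM, pH 7.0 Hepes buffer with detergent; 15 min compound preincubation, 30 min reaction.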
HPGD block = qHTS Assay for Inhibitors of HPGD (15-Hydroxyprostaglandin Dehydrogenase) | purified HPGD, NADH fluorescence kinetic, PGE2 substrate | Potency, µM, without a hit: at the highest dose activity change, negative = inhibition, most hits filed as inhibitors | 150,000 compounds, 4.3% hits | AID 894, 2007; note: potency is the fitted concentration of half-maximal effect
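NADH formation kinetics: reaction with 30 uM PGE2 and 1 mM NAD+ (final), 20 nM enzyme, Tris-HCl pH 8 with Tween 20, after 15 min compound preincubation at room temperature. Fluorescence change, last versus first of five reads.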
PNC assembly inh = High Content Assay for Compounds that inhibit the Assembly of the Perinucleolar Compartment | PC3M PTB-GFP, PNC prevalence imaging, 16 h; active compounds read low | activity change (PNC), negative = inhibition, % at 10 µM | 140,000 compounds, 3.1% hits | AID 2417, 2010;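 active = readout at or below -70, meaning at least 70% loss of cells showing the perinucleolar compartment, a nuclear body marking cancer cells; inconclusive = readout between -30 and a set limit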;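 note: plate controls were DMSO wells for no effect and camptothecin positive control wells for full effect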
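PC3M cells stably expressing PTB-GFP, 750–1000 cells/well, treated 16 h at 37 °C with compound (23 nl of library stock), in duplicate. After paraformaldehyde fixation and Hoechst stain, imaged at 20x; PNC prevalence scored by image analysis.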
Starred values were filed as active, the others as inactive; [ ] = remark or other dose. Unless noted, calls come from the whole dose curve; as a rule, active = well fitted inhibition curve with a large enough effect (not every such curve was filed as active); inconclusive = small, poorly fitted or top-dose-only effect, or another doubt; inactive = no such curve, though single readings can be large or run the other way. Unless noted, % is set by controls: 0 for no effect and ±100 for the full control effect.

Results for C[C@@]12CC[C@H]3[C@@H](CCC4=CC(=O)CC[C@]43C)[C@H]1CC[C@H]2C(=O)CO ?
Lamin A splicing: inconclusive; ALDH1A1 block: 5µM*; ALOX12 inhib: -5%[25.6 µM]; HPGD block: -6%

How did Cc1cc(NC(=O)CCC(=O)N2CCC3(CC2)OCCO3)no1 do in these assays?
Lamin A splicing: 17%; ALDH1A1 block: -1%; ALOX12 inhib: 0%; HPGD block: -18%; PNC assembly inh: -84*

How did O=[N+]([O-])c1ccc(N2CCNCC2)cc1NCc1ccco1 do in these assays?
Lamin A splicing: 7%; ALDH1A1 block: 28µM*; ALOX12 inhib: -4%; HPGD block: -19%; PNC assembly inh: -6

What do the screens show for `Cc1ccc(OCC(=O)N2CCN(Cc3ccc4c(c3)OCO4)CC2)cc1`?
Lamin A splicing: -15%[46 µM]; ALDH1A1 block: 25µM*

What do the screens show for `O=Cc1cn(CCCOc2ccccc2)c2ccccc12`?
Lamin A splicing: inconclusive; ALDH1A1 block: inconclusive; ALOX12 inhib: -1%; HPGD block: inconclusive; PNC assembly inh: -17

What do the screens show for `Cc1ccc(-n2c(O)c(C=NCCN(C)C)c(=O)[nH]c2=O)cc1`?
Lamin A splicing: inconclusive; ALDH1A1 block: 0%; ALOX12 inhib: -2%; HPGD block: -15%; PNC assembly inh: 22

What do the screens show for `COc1cccc(-n2c(O)c(C=NCc3ccc4c(c3)OCO4)c(=O)[nH]c2=O)c1`?
Lamin A splicing: 7%; ALDH1A1 block: -3%; ALOX12 inhib: -3%; HPGD block: -10%; PNC assembly inh: -6

Results for Brc1cccc(-c2ccccc2)c1 ?
ALDH1A1 block: 10%; ALOX12 inhib: -3%; HPGD block: -2%

How did COc1ccccc1N1CCN(Cc2ccccc2Cl)CC1 do in these assays?
Lamin A splicing: -13%; ALDH1A1 block: -2%; ALOX12 inhib: -20%; HPGD block: -2%; PNC assembly inh: 17

How did Cc1ccc(O)c(C(=O)c2cc(C(=O)NCc3ccccc3)c(=O)n(Cc3ccccc3)c2)c1 do in these assays?
Lamin A splicing: -16%; ALDH1A1 block: inconclusive; ALOX12 inhib: -5%; HPGD block: -29%; PNC assembly inh: 203

What do the screens show for `Nc1ncnc2c1ncn2[C@@H]1O[C@H](COP(=O)(O)OP(=O)(O)OP(=O)(O)O)[C@H]2OC3(O[C@H]21)C([N+](=O)[O-])=CC(=[N+]([O-])[O-])C=C3[N+](=O)[O-]` (stereo partly specified)?
ALDH1A1 block: inconclusive; ALOX12 inhib: 16%[0.00818 µM]; HPGD block: inconclusive

Results for COc1ccc(/C=C2/C(=O)N(Cc3ccco3)C(=O)N(C(C)C)C2=O)cc1 ?
Lamin A splicing: 13%; ALDH1A1 block: 4µM*; ALOX12 inhib: -4%; HPGD block: 22µM*; PNC assembly inh: 4

Results for CCCC(=O)Nc1cc(C(=O)N2CCC3(CC2)OCCO3)ccc1S(=O)(=O)c1ccc(C)cc1 ?
Lamin A splicing: 2%; ALDH1A1 block: 0%; ALOX12 inhib: -3%; HPGD block: -6%; PNC assembly inh: inconclusive

Results for CN1C(CC(=O)c2ccccc2)CCCC1CC(O)c1ccccc1 (stereo unspecified) ?
Lamin A splicing: -6%; ALDH1A1 block: -2%; ALOX12 inhib: -1%; HPGD block: -10%; PNC assembly inh: -110*

Results for CCCc1cc2c(n1CCO)C(C)C1CN(C(=O)c3ccccc3)C(C)(C(=O)OC)C21 (stereo unspecified) ?
ALDH1A1 block: 6%; ALOX12 inhib: -2%; HPGD block: -13%

What do the screens show for `Cc1ccccc1N1C(=O)NC(=O)/C(=C\c2ccc3c(c2)CCCN3Cc2ccccc2)C1=O`?
Lamin A splicing: inconclusive; ALDH1A1 block: inconclusive; ALOX12 inhib: -16%; HPGD block: 1.8µM*; PNC assembly inh: 7

What do the screens show for `CCOc1cc(C=O)ccc1O`?
ALDH1A1 block: 25µM*; ALOX12 inhib: -1%; HPGD block: -16%

Results for Cc1ccc(S(=O)(=O)Nc2cc(C(=O)N3CCC4(CC3)OCCO4)ccc2N2CCCCC2)cc1 ?
Lamin A splicing: inconclusive; ALDH1A1 block: 4µM*; ALOX12 inhib: -5%; HPGD block: -25%; PNC assembly inh: 81

How did CCCCC/C=C\C/C=C\C/C=C\C/C=C\CCCC(=O)NCc1ccc(O)c(OC)c1 do in these assays?
ALDH1A1 block: 25µM*; ALOX12 inhib: -21%[0.00818 µM]; HPGD block: 32µM*

What do the screens show for `O=C1/C(=C\c2cc3c(cc2Br)OCO3)N2CCC1CC2`?
Lamin A splicing: -6%; ALDH1A1 block: 3.2µM*; ALOX12 inhib: 7%; HPGD block: inconclusive; PNC assembly inh: inconclusive

Results for O=C(CCN1CCOCC1)NCC(=O)Nc1ccc(Br)cc1C(=O)c1ccccc1 ?
Lamin A splicing: -2%; ALDH1A1 block: 5%; ALOX12 inhib: 3%; HPGD block: -11%; PNC assembly inh: -8

What do the screens show for `Clc1ccc(C(Cl)(Cl)Cl)cc1Cl`?
ALDH1A1 block: 0%; ALOX12 inhib: -3%; HPGD block: 1%

What do the screens show for `Oc1cc2c(cc1O)[C@H]1c3ccccc3CN[C@@H]1CC2`?
ALOX12 inhib: -11%

Results for O=C(O)Cc1cccnc1C(=O)O ?
ALDH1A1 block: 13%; ALOX12 inhib: 0%; HPGD block: -3%

Results for Oc1cc2c(cc1O)[C@H]1c3ccccc3CN[C@H]1CC2 ?
ALDH1A1 block: inconclusive; ALOX12 inhib: -10%; HPGD block: 8.9µM*

How did O=C(CNC(=O)c1ccccc1Cl)Nc1ccc(Br)cc1C(=O)c1ccccc1 do in these assays?
Lamin A splicing: inconclusive; ALDH1A1 block: -5%; ALOX12 inhib: -2%; HPGD block: 28µM*; PNC assembly inh: 32

How did COc1ccc(OCC(=O)N2CCN(C(C)C)CC2)cc1 do in these assays?
Lamin A splicing: -6%; ALDH1A1 block: inconclusive; ALOX12 inhib: -4%; HPGD block: -10%; PNC assembly inh: -100*

How did Cc1c(C(=O)N2CCC3(CC2)OCCO3)oc2ccc(S(=O)(=O)N3CCOCC3)cc12 do in these assays?
Lamin A splicing: -3%; ALDH1A1 block: inconclusive; ALOX12 inhib: 2%; HPGD block: -9%; PNC assembly inh: 46

Results for CN(C)CCC(C#N)(c1ccccc1)c1ccccc1 ?
ALDH1A1 block: -9%[13.5 µM]; ALOX12 inhib: 2%[11.4 µM]; HPGD block: -8%

How did Cc1cccc(C)c1O do in these assays?
ALDH1A1 block: inconclusive; ALOX12 inhib: -6%; HPGD block: -2%

Compound activity from PubChem.
